# Data taken from PubChem BioAssay (NCATS).
# Inconclusive results are not listed. Activity calls are given as the source filed them. Unless noted, the call rests on the fitted dose curve; in most records, active means well fitted curve in the direction sought with a large enough effect; inconclusive means small, poorly fitted or top-dose-only effect, or another doubt; inactive means no such curve, though single readings can be large; an effect the other way counts as inactive or inconclusive.
# Key:
# [1] = qHTS for differential inhibitors of proliferation of Plasmodium falciparum line W2 (AID 1883); details: Potency: Plasmodium falciparum W2 proliferation inhibition; series mostly up to 28.7 µM
# [2] = Validation screen for small molecules that induce DNA re-replication in MCF 10A normal breast cells (AID 463097); details: MCF 10A cells, DNA re-replication phenotype imaging; series mostly up to 46.1 µM
# How it was run: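 MCF 10A cells exposed to compound 48 hr at 37 C, 5% CO2, then Hoechst-stained 40 min. Laser-scanning imaging of nuclear DNA content (405 nm ex, 500-530 nm em); re-replication scored as rise in nuclei with elevated fluorescence intensity.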
# [3] = biological target: Endonuclease 4 (Escherichia coli (strain K12)) (UniProt P0A6C1); test: Counterscreen for APE1 Inhibitors: qHTS Validation Assay for Inhibitors of Endonuclease IV (AID 1708); details: E. coli endonuclease IV, DNA cleavage fluorescence; series mostly up to 57.1 µM
# How it was run: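 Concentration-response counterscreen run identically to the APE1 assay: 15 min room-temperature preincubation of 2 nM enzyme with compound, reaction started with 50 nM quenched abasic DNA, progress taken from kinetic fluorescence.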
# [4] = qHTS Assay for Modulators of Human Peripheral Myelin Protein 22 (PMP22) Expression/Activity (AID 1967; active means well fitted curve in the direction sought with a large enough effect in the signal ratio; the % refers to the signal ratio); details: Cell-based PMP22 reporter, dual-color luciferase ratio, mouse Pmp22 promoter in mouse Schwann cells; series mostly up to 115 µM
# How it was run: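 Mouse MSC80 Schwann cells carrying Pmp22 promoter–green click beetle luciferase plus EF-alpha–red luciferase control, dosed 24 h at 37 °C. Dual-filter luminescence, overlap-corrected; %Activity from green/red ratio normalised to untreated cells, concentration-response curves fitted.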
# [5] = Quantitative high throughput screen for delayed death inhibitors of the malarial parasite plastid, 48 hour incubation (AID 488752); details: Plasmodium falciparum growth; series mostly up to 28.7 µM
# How it was run: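 Erythrocytes infected with firefly luciferase-expressing P. falciparum (2% hematocrit, 0.1% parasitemia) cultured with compound for 48 h at 37 C, 5% CO2, in RPMI 1640/0.5% Albumax. Growth inhibition read as loss of luminescence.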
# [6] = biological target: Voltage-gated inwardly rectifying potassium channel KCNH2 (Homo sapiens) (UniProt Q12809); test: qHTS Assay for Small Molecule Inhibitors of the Human hERG Channel Activity (AID 588834); details: U2OS BacMam hERG, FluxOR thallium flux fluorescence; series mostly up to 46.1 µM
# Chain of Voltage-gated inwardly rectifying potassium channel KCNH2 (Homo sapiens) (Q12809 whole entry, looked up): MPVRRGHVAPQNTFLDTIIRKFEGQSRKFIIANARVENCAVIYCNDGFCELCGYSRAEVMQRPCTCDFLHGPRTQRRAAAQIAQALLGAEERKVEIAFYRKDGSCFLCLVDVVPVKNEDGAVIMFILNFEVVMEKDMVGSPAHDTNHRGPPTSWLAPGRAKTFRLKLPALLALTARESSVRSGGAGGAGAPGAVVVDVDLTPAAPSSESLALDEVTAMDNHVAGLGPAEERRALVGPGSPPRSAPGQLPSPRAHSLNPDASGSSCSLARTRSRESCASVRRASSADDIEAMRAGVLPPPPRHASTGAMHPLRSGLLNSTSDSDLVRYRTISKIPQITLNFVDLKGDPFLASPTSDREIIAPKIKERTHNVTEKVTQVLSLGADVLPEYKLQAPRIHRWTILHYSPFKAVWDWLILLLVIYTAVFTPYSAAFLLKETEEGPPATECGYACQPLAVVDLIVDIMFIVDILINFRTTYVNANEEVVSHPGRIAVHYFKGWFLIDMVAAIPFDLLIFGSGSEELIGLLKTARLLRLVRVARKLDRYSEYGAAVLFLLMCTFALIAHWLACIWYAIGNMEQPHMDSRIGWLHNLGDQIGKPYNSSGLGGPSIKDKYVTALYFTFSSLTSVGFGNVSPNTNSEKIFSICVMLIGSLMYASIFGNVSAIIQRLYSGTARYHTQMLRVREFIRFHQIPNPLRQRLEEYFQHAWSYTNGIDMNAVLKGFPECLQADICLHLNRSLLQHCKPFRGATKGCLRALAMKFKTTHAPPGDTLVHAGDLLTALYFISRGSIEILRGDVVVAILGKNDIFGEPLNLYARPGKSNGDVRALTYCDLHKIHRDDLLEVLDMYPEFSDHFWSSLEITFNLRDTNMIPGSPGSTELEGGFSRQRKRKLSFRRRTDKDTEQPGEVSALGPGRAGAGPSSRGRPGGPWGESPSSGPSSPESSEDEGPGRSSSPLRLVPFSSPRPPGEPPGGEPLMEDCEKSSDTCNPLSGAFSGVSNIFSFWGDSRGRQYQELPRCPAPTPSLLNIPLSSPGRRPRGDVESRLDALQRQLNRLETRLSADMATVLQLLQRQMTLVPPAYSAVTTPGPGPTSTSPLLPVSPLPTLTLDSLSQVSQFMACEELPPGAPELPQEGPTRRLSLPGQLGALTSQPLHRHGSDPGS
# How it was run: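 U2OS cells BacMam-transduced with hERG, 2000 cells/well, compound ~10 min at 37 °C before stimulation buffer. FluxOR thallium flux fluorescence read kinetically on FDSS; decrease indicates block; AC50 from Hill fits.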
# [7] = biological target: Rap guanine nucleotide exchange factor 3 (Homo sapiens) (UniProt O95398); test: Confirmatory qHTS for antagonist of cAMP-regulated guanine nucleotide exchange factor 3 (EPAC1) (AID 1645880); details: EPAC1 Rap1B-BODIPY-GDP exchange, fluorescence; series mostly up to 115 µM
# Chain of Rap guanine nucleotide exchange factor 3 (Homo sapiens) (O95398 whole entry, looked up): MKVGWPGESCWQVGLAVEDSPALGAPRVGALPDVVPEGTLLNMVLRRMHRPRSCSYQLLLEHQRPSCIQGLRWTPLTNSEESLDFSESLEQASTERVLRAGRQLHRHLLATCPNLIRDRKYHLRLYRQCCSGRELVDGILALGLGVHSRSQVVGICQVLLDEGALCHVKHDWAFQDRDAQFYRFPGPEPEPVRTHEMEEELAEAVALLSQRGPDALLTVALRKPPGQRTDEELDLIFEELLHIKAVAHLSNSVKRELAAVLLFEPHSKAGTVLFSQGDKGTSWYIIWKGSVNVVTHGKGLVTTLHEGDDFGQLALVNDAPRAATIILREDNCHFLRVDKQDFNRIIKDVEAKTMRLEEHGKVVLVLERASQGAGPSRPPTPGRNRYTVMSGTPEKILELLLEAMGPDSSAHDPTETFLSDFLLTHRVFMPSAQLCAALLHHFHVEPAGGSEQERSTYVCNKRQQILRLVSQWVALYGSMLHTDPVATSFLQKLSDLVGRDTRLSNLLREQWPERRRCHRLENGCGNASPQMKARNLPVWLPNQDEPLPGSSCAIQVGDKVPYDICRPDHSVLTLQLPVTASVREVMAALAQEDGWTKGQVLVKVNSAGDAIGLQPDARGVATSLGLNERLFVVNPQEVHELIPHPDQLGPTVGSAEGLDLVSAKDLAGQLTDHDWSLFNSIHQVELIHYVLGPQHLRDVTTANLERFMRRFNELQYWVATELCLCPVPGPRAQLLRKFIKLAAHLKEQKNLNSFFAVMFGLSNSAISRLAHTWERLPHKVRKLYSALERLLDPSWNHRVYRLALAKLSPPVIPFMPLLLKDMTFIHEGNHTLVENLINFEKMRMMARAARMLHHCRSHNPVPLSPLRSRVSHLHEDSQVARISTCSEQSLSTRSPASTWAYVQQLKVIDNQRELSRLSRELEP
# How it was run: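 Nucleotide exchange uses 100 nM EPAC1, 250 nM RAP1B-BODIPY-GDP and 50 uM GDP, with compounds in a concentration-titration series. After 5 min at room temperature, fluorescence (480 nm ex/540 nm em) is read every 5 min for 30 min. Data are normalized to control ATA and DMSO.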
# [8] = biological target: Rap guanine nucleotide exchange factor 3 (Homo sapiens) (UniProt O95398); test: Confirmatory qHTS for agonist of cAMP-regulated guanine nucleotide exchange factor 3 (EPAC1) (AID 1645881); details: EPAC1 Rap1B BODIPY-GDP exchange fluorescence, 100% = cAMP control response; series mostly up to 154 µM
# [9] = biological target: Rap guanine nucleotide exchange factor 4 (Homo sapiens) (UniProt Q8WZA2); test: Confirmatory qHTS for agonist of cAMP-regulated guanine nucleotide exchange factor 4 (EPAC2) (AID 1645884); details: EPAC2 GEF activity, Rap1B-BODIPY-GDP fluorescence, percent relative to cAMP agonist control; series mostly up to 154 µM
# Chain of Rap guanine nucleotide exchange factor 4 (Homo sapiens) (Q8WZA2 whole entry, looked up): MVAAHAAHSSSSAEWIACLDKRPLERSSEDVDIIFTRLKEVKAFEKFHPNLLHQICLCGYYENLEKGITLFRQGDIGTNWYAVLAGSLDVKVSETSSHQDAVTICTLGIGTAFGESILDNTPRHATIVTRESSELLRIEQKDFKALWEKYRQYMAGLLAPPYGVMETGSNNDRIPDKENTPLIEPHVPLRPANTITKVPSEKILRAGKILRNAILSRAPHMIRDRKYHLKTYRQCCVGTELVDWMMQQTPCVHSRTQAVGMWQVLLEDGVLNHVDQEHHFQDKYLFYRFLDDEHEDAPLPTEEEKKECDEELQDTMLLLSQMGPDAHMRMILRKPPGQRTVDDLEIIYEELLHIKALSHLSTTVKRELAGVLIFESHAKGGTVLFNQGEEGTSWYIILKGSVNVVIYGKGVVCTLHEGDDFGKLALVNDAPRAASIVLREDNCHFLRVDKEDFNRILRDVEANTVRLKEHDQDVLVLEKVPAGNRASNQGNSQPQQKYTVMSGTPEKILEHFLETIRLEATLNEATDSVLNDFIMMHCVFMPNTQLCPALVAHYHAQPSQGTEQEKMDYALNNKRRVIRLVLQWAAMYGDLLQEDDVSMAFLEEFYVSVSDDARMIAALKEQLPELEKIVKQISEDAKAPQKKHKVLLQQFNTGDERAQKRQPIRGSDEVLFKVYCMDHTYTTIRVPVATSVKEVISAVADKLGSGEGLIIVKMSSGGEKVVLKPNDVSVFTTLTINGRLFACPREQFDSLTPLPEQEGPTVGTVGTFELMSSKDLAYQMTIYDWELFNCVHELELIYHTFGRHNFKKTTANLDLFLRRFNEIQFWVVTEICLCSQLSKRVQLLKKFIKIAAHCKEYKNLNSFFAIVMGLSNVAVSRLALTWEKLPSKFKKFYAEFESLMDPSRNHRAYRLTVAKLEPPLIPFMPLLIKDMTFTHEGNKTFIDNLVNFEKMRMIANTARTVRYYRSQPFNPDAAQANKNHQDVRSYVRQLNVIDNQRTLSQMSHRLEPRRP
# [10] = NCATS anti-infectives library activity on HEK293 viability as a counter-qHTS vs the C. elegans viability qHTS (AID 1745854); details: HEK293 viability counter-screen; series mostly up to 41.8 µM
# How it was run: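 HEK293 cells (1,500/well) exposed 24 hr at 37C to 1:5 titrations, up to 41.7 uM final; counter-screen to a C. elegans viability qHTS. Viability by CellTiter-Glo luminescence after 10 min at room temperature; digitonin as control.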
# [11] = NCATS anti-infectives library activity on the primary C. elegans qHTS viability assay (AID 1745855; calls by dose curve); details: C. elegans worm area imaging, day 7; series mostly up to 41.8 µM
# How it was run: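 Viability read-out is GFP fluorescence of PE254-GFP-FLuc C. elegans, measured by laser cytometry (488 nm) at day 0, 3 and 7. Ten L1 worms per well were incubated 7 days at 21 °C with compounds and bacterial capsules in S medium.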
# [12] = qHTS Assay for Identification of Small Molecule Agonists for Hypoxia Response Element Signaling Pathway (AID 914; active means well fitted activation curve with a large enough effect in the signal ratio, with a control signal flat, not every such curve was filed as active; the % refers to the signal ratio); details: ME-180 HRE-bla reporter, beta-lactamase ratio, CoCl2, 17 h; activation: stronger effect = higher value
# How it was run: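 Cells were plated overnight, pin-dosed with compound in a titration series, co-stimulated with EC50 CoCl2 and incubated 17 hours at 37 degrees Celsius. CCF4 substrate was then loaded, and AC50 values came from the 460nm/530nm ratio.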
# [13] = qHTS for differential inhibitors of proliferation of Plasmodium falciparum line 3D7 (AID 1876); details: P. falciparum 3D7 proliferation inhibition; series mostly up to 28.7 µM
# [14] = biological target: RecQ-like DNA helicase BLM (Homo sapiens) (UniProt P54132); test: qHTS Validation Assay for Inhibitors of Bloom's syndrome helicase (BLM) (AID 2364); details: BLM helicase DNA unwinding, fluorescence, in vitro; series mostly up to 57.1 µM
# Chain of RecQ-like DNA helicase BLM (Homo sapiens) (P54132 whole entry, looked up): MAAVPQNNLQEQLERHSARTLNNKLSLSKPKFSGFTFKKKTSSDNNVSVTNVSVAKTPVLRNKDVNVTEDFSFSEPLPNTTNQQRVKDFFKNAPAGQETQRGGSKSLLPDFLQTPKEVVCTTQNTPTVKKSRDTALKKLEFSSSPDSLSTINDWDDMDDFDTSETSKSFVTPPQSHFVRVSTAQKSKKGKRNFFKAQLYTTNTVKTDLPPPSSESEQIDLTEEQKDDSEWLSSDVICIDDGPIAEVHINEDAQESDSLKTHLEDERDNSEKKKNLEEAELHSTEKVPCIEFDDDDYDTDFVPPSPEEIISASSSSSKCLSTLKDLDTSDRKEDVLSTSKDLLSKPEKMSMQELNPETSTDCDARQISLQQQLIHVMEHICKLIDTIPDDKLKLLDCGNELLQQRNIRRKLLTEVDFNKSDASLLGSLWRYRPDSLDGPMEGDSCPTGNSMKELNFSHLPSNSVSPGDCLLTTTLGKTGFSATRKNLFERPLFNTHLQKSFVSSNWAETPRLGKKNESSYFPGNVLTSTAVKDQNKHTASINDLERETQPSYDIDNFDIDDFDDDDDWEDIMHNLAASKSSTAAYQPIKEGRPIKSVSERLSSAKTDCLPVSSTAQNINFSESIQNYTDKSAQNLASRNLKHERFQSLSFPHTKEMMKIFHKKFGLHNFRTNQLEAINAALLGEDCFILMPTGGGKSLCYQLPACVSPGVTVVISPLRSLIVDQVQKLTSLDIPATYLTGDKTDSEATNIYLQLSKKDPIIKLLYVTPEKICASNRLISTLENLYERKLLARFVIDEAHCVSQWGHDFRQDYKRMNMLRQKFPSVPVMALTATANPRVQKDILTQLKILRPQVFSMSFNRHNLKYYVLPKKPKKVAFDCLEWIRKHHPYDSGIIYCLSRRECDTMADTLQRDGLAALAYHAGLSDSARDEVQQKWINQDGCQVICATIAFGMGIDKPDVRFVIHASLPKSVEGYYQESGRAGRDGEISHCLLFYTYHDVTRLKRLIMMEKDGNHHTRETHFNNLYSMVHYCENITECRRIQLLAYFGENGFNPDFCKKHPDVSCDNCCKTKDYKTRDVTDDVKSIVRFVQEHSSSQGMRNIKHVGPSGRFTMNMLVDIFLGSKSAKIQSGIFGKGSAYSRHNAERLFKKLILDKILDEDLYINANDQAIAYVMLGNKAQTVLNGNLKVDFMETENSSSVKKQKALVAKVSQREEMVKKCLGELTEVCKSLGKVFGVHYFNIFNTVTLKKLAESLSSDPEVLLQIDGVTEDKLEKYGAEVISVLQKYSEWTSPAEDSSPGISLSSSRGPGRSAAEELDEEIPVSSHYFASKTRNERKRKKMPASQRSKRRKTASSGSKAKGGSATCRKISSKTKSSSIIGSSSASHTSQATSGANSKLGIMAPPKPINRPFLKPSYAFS
# How it was run: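 BLM 50 nM in 25 mM Tris-HCl pH 8.0, 5 mM NaCl, 2 mM MgCl2, 1 mM DTT, 0.01% Tween-20, 2.5 ug/ml poly(dI-dC); 15 min cpd preinc, RT. Start: 200 nM forked DNA + 2 mM ATP (final). TAMRA read, 2 reads 2 h apart.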
# [15] = qHTS profiling of the MIPE4 collection as inhibitors of Plasmodium falciparum (3D7) proliferation (AID 743344; call rule not given here); details: P. falciparum 3D7 in erythrocytes, SYBR Green DNA fluorescence, 72 h; at 28.5 µM (top of the series) unless noted
# How it was run: (§1)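 Erythrocytes infected with P. falciparum (0.3% parasitemia, 2.5% hematocrit) incubated with compounds 72 h at 37 C, 5% CO2. Lysis with saponin/Triton buffer containing SYBR Green I, overnight at room temperature in the dark; DNA fluorescence (485/535 nm) normalised to 0.29 uM artemisinin and DMSO.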
# [16] = qHTS profiling of the MIPE4 collection as inhibitors of Plasmodium falciparum (DD2) proliferation (AID 743345; call rule not given here); details: P. falciparum Dd2 in erythrocytes, SYBR Green DNA, 72 h; at 28.5 µM (top of the series) unless noted
# How it was run: as §1
# [17] = Confirmation and Secondary Assay for Modulators of Hemoglobin Beta Chain Splicing at IVS2 654 locus (AID 910); details: HeLa EGFP-654 splicing reporter, GFP fluorescence, 48 h; series mostly up to 46.1 µM
# How it was run: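 HeLa cells stably carrying EGFP interrupted by mutant beta-globin IVS2-654 intron (CMV-driven) were treated with compound for 2 days at 37C; corrected splicing was scored as total peak GFP intensity per well (488 nm excitation, 500-520 nm emission).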
# [18] = Confirmation and Secondary Assay for Modulators of Hemoglobin Beta Chain Splicing at IVS2 705 locus (AID 930); details: HeLa EGFP-705 splicing reporter, GFP fluorescence, 48 h; series mostly up to 46.1 µM
# How it was run: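 Splice-correction reporter: EGFP cDNA split by beta-globin intron 2 bearing the 705 mutation, stably in HeLa. Compound incubation 2 days, 37C; fluorescent objects 5-250 µm summed per well.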
# [19] = qHTS for Antimalaria activity screened against the NCATS CANVASS Library (AID 1347380); details: P. falciparum Dd2 growth, SYBR Green fluorescence, 72 h; series mostly up to 28.7 µM
# How it was run: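 Red blood cells infected with P. falciparum Dd2 (2.5% hematocrit final, 0.3% parasitemia) were exposed to compounds in an 11-point qHTS series for 72 hr at 37C under 5% O2 and 5% CO2. Lysis buffer with SYBR Green was then added for 18 hr, and fluorescence was read at 485/535 nm.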
# [20] = qHTS for inhibitors of Wild type Zika virus screened against the NCATS CANVASS Library (AID 1347396); details: Vero cells, Zika virus CPE, CellTiter-Glo, 72 h; series mostly up to 45.9 µM
# How it was run: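 Luminescent CellTiter Glo read-out of virus-induced cytotoxicity, 72 h post-infection, in Vero 766 cells. Compounds were tested at 11 concentrations; uninfected, vehicle-treated wells defined 100% inhibition.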
smiles,measurement,setting,value
COc1ccc(-n2nc(C(F)(F)F)cc2-c2ccc(Cl)cc2)cc1,Potency,[1],10 µM (active)
same,Potency,[2],inactive
N#CC(C#N)=Cc1ccc([N+](=O)[O-])c(O)c1,outcome,[3],inactive
same,Potency,[1],inactive
same,outcome,[4],inactive
same,Potency,[2],inactive
same,Potency,[5],inactive
same,Potency,[6],inactive
CCCn1c(C)c(C(=O)c2cccc3ccccc23)c2ccccc21,Potency,[7],inactive
same,outcome,[8],inactive
same,outcome,[9],inactive
O=NN1CCCC1c1cccnc1 (stereo not given),Potency,[10],inactive
same,Potency,[11],inactive
CN1[C@@H]2CC[C@H]1CC(O[C@@H](c1ccccc1)c1ccc(Cl)cc1)C2 (stereo not given in full),activation,[12],-9.36% (inactive)
COc1cc(CCN)ccc1O,outcome,[3],inactive
same,Potency,[13],inactive
same,Potency,[1],inactive
same,outcome,[4],inactive
same,Potency,[14],inactive
same,Potency,[2],inactive
same,Potency,[5],inactive
same,Potency,[6],inactive
COc1ccc(CCN)cc1O,outcome,[3],inactive
same,Potency,[13],inactive
same,Potency,[1],inactive
same,outcome,[4],inactive
same,Potency,[2],inactive
same,Potency,[5],inactive
same,Potency,[6],inactive
C=C(C)CN1CC[C@@]23c4c5ccc(O)c4O[C@H]2c2[nH]c4ccccc4c2C[C@]3(O)[C@@H]1C5,outcome,[8],inactive
same,outcome,[9],inactive
O=C1CC[C@@]2(O)[C@H]3Cc4ccc(O)c5c4C2(CCN3CC2CC2)[C@H]1O5,"parasite growth, % of DMSO control",[15],101%
same,"parasite growth remaining, % of DMSO control (lower = more inhibition)",[16],82%
Cc1ncc(C[n+]2csc(CCO)c2C)c(=O)[nH]1,"parasite growth, % of DMSO control",[15],96.7%
same,"parasite growth remaining, % of DMSO control (lower = more inhibition)",[16],104%
C[C@H](N)Cc1c[nH]c2ccc(O)cc12,activation,[12],-4.29% (inactive)
CC1OC(=O)C(C(C)C)NC(=O)C(C(C)C)OC(=O)C(C(C)C)NC(=O)C(C)OC(=O)C(C(C)C)NC(=O)C(C(C)C)OC(=O)C(C(C)C)NC(=O)C(C)OC(=O)C(C(C)C)NC(=O)C(C(C)C)OC(=O)C(C(C)C)NC1=O (stereo not given),Potency,[17],inactive
same,outcome,[18],inactive
O=C1CS[C@@H](c2ccccc2Cl)c2cc(Cl)ccc2N1,Potency,[7],inactive
COc1ccc(C23Oc4cc(OC)cc(OC)c4[C@](O)([C@H](c4ccccc4)C2C(=O)NCCCCNC(=O)c2ccccc2)[C@@H]3O)cc1 (stereo not given in full),Potency,[19],inactive
same,Potency,[20],inactive
C[N+]1(C)CCc2cc3c(cc2C1C1OC(=O)c2c1ccc1c2OCO1)OCO3 (stereo not given),outcome,[3],inactive
same,Potency,[13],8.91 µM (active)
same,outcome,[4],inactive
same,Potency,[14],inactive
same,Potency,[2],inactive
same,Potency,[5],inactive
same,Potency,[6],inactive
CO[C@@H](/C=C/CC/C=C/C(=O)O)[C@@H](O)[C@H](C)/C=C(\C)[C@@H](O)[C@H](C)C(=O)CCCC1CC(=O)NC(=O)C1,Potency,[19],inactive
same,Potency,[20],inactive
CN1CCc2cc(O)cc3c2C1Cc1ccc(O)c(O)c1-3 (stereo not given),outcome,[3],inactive
same,Potency,[13],11.2 µM (active)
same,Potency,[1],6.31 µM (active)
same,Potency,[14],inactive
same,Potency,[5],18.5 µM (active)
CC(=O)N[C@H]1CCN2CCC[C@H]12,Potency,[19],inactive
same,Potency,[20],inactive
O=C(O)c1ccccc1-c1c2cc(Br)c(=O)cc-2oc2[c]([Hg])c(O)c(Br)cc12,Potency,[17],inactive
same,outcome,[18],inactive
COC(=O)C1=C2Nc3ccccc3[C@@]23CCN2CC(C(C)=O)C1C[C@H]23 (stereo not given in full),Potency,[20],inactive
c1cncc(C2CCCCN2)c1 (stereo not given),Potency,[17],inactive
same,outcome,[18],inactive
CNCCc1ccc(O)cc1,Potency,[20],inactive
CCC(=O)CCCCC[C@@H]1NC(=O)[C@H]2CCCCN2C(=O)[C@H]([C@@H](C)CC)NC(=O)[C@H](Cc2cn(OC)c3ccccc23)NC1=O,Potency,[19],33.4 nM (active)
same,Potency,[10],inactive
same,Potency,[11],inactive
NC[C@H](CP(=O)(O)O)c1ccc(Cl)cc1,activation,[12],-2.39% (inactive)
COc1ccc2[nH]cc(CCN(C)C)c2c1,outcome,[3],inactive
same,Potency,[13],inactive
same,outcome,[4],inactive
same,Potency,[14],inactive
same,Potency,[2],inactive
same,Potency,[5],inactive
same,Potency,[6],inactive
CC1=CC2CC[C@@H]3[C@@H](C)C[C@H](C)[C@@H](C1)N23 (stereo not given in full),Potency,[20],inactive
